Reference: the supplement of paper PMC10849652
About 8,800 targets were measured; listed, in parts, are those with a hit and a random draw of the rest. About 0.5% of all pairs of compound and target were hits.

Assays:
Assay in all cases: log2 fold change, soluble protein after heating vs DMSO (PISA); higher = thermal stabilisation; K562 lysate, 10 uM; active = over 0.2 and 3.5 SD of the protein, either way, in both replicates (recomputed)
[1] = compound: CCCS(=O)(=O)Nc1ccc(F)c(C(=O)c2c[nH]c3ncc(-c4ccc(Cl)cc4)cc23)c1F [vemurafenib]
Summary of the method: (§1)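 Dounce homogenisation of K562 pellets in PBS pH 7.4 with 1 mM MgCl2 produced a crude extract, used at 1 mg/mL protein. Exposure to 10 μM compound lasted 30 min, and aliquots were then heated for 3 min across 48°C-58°C, pooled and brought to 0.5% NP-40 at 4°C. The supernatant after 21,000xg for 90 min was quantified by TMTpro 16plex LC-MS/MS with channel sums equalised. Duplicate values are given as log-two fold change in thermal stability relative to solvent controls.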

[2] = compound: CCCS(=O)(=O)Nc1ccc(F)c(C(=O)c2c[nH]c3ncc(Cl)cc23)c1F
Summary of the method: as §1

[3] = compound: CCN(CCCOc1ccc2c(Nc3cc(CC(=O)Nc4cccc(F)c4)[nH]n3)ncnc2c1)CCOP(=O)(O)O [barasertib]
Summary of the method: as §1

[4] = compound: CC[C@@H]1C(=O)N(C)c2cnc(Nc3ccc(C(=O)NC4CCN(C)CC4)cc3OC)nc2N1C1CCCC1
Summary of the method: as §1

[5] = compound: CC[C@@H]1C(=O)N(C)c2cnc(Nc3ccc(C(=O)N[C@H]4CC[C@H](N5CCN(CC6CC6)CC5)CC4)cc3OC)nc2N1C(C)C [volasertib]
Summary of the method: as §1

[6] = compound: CCn1c(C(=O)N(C2CC2)C2CC2)cc2c3c(ncn3C)c(Nc3cc(C)n(C)n3)nc21
Summary of the method: as §1

[7] = compound: CCn1cc(-c2ccnc3[nH]c(-c4cccc(CN(C)C)c4)cc23)c(-c2ccc(NC(=O)N(C)C)cc2)n1
Summary of the method: as §1

[8] = compound: CN1CCC(CNc2ccc3ncc(-c4cccc(OC(F)(F)F)c4)n3n2)CC1
Summary of the method: as §1

[9] = compound: CN1CCN(CCOc2cc(OC3CCOCC3)c3c(Nc4c(Cl)ccc5c4OCO5)ncnc3c2)CC1 [saracatinib]
Summary of the method: as §1

[10] = compound: CN1CCN(c2nc(C3=C(c4c[nH]c5ccccc45)C(=O)NC3=O)c3ccccc3n2)CC1 [sotrastaurin]
Summary of the method: as §1

Measured: log2 fold change

INTS10 (UniProt Q9NVR2)
inactive: [1] -0.008 | [2] -0.183 | [3] 0.061 | [4] -0.129 | [5] -0.088 | [6] -0.021 | [7] 0.14 | [8] -0.054 | [9] 0.052 | [10] 0.023

HSP90AA4P (UniProt Q58FG1)
inactive: [1] -0.002 | [2] 0 | [3] 0.377 | [4] 0.006 | [5] 0.005 | [6] -0.076 | [7] 0.26 | [8] 0.041 | [9] -0.03 | [10] 0.033

HNRNPD isoform 3 (UniProt Q14103)
inactive: [1] 0.024 | [2] -0.028 | [3] -0.033 | [4] 0.128 | [5] 0.014 | [6] 0.077 | [7] -0.077 | [8] -0.023 | [9] 0.048 | [10] -0.066

HNRNPUL2 (UniProt Q1KMD3)
Sequence of UniProt Q1KMD3 (Q1KMD3 whole entry, looked up): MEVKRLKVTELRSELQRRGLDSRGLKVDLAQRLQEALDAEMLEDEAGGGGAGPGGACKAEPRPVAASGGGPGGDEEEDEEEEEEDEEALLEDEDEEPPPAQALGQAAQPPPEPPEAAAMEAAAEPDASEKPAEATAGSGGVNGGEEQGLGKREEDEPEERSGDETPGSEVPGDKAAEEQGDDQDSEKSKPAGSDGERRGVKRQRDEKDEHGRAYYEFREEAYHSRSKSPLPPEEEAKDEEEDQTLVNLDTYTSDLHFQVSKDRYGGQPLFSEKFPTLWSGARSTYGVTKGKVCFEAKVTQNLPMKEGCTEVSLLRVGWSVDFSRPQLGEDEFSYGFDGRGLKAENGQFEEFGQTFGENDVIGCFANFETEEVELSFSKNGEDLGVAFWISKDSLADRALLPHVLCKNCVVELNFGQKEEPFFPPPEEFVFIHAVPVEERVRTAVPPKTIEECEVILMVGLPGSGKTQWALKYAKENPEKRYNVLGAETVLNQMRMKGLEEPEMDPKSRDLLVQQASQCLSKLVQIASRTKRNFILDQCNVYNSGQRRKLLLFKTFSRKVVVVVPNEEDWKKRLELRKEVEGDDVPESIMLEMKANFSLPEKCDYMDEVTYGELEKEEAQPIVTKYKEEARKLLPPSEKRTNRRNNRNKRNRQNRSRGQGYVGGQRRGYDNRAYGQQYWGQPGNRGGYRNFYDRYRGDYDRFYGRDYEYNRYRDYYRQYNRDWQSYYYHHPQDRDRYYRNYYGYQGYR
inactive: [1] 0.024 | [2] 0.017 | [3] 0.038 | [4] 0.005 | [5] -0.009 | [6] -0.012 | [7] -0.029 | [8] 0.008 | [9] 0.029 | [10] 0.04

HADHB (UniProt P55084)
inactive: [1] -0.019 | [2] -0.004 | [3] -0.124 | [4] 0.047 | [5] 0.099 | [6] -0.005 | [7] -0.001 | [8] 0.074 | [9] 0.012 | [10] -0.069

HAUS6 (UniProt Q7Z4H7)
inactive: [1] 0.004 | [2] 0.092 | [3] 0.025 | [4] 0.012 | [5] -0.068 | [6] 0.015 | [7] -0.063 | [8] 0.014 | [9] 0.01 | [10] 0.022

HARS (UniProt P12081)
Sequence of UniProt P12081 (P12081 whole entry, looked up): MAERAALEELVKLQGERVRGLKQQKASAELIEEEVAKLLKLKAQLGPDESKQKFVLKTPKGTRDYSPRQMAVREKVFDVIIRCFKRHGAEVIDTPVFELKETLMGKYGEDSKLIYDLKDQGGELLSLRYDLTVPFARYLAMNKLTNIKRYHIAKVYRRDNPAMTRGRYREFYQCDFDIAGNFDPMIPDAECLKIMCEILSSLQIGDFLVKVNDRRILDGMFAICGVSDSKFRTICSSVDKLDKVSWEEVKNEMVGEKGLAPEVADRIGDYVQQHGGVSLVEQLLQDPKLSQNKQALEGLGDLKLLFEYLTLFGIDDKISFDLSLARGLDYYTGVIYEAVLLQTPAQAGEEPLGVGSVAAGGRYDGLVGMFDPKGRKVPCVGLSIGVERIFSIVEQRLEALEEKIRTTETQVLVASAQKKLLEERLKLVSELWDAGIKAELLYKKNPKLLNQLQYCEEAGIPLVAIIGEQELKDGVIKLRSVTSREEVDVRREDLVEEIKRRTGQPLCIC
inactive: [1] -0.024 | [2] -0.02 | [3] -0.031 | [4] -0.049 | [5] -0.006 | [6] 0.012 | [7] 0.023 | [8] -0.01 | [9] -0.021 | [10] 0.009

GMPS (UniProt P49915)
inactive: [1] -0.006 | [2] -0.011 | [3] -0.008 | [4] -0.05 | [5] -0.046 | [6] -0.011 | [7] 0.128 | [8] -0.047 | [9] 0.014 | [10] -0.005

HK1 isoform 2 (UniProt P19367)
Sequence of UniProt P19367 (P19367 whole entry, looked up): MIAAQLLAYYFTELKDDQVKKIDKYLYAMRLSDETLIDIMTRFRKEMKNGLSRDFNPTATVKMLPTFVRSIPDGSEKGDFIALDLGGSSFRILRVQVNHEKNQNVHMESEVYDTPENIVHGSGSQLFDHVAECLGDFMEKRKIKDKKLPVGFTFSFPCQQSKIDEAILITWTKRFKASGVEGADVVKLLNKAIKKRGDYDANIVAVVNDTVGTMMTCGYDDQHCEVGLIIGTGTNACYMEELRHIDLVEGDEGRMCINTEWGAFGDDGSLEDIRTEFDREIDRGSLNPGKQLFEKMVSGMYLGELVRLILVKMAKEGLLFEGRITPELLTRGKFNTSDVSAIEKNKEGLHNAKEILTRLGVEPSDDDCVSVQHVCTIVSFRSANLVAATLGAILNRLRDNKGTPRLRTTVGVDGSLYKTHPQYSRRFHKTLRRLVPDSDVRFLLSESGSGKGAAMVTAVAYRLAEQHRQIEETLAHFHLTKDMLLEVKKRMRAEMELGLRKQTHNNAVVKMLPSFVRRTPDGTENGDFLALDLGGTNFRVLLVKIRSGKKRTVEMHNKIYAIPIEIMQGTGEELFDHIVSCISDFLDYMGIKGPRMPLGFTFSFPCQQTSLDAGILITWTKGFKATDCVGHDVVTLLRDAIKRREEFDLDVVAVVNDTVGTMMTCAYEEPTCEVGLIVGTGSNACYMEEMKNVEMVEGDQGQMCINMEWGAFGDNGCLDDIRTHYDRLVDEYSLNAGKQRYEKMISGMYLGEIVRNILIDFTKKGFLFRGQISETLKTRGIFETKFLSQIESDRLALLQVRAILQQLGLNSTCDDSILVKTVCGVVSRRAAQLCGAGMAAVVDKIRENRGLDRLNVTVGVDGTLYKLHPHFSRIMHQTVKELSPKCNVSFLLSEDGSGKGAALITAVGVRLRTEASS
inactive: [1] 0.009 | [2] 0.003 | [3] 0.012 | [4] -0.023 | [5] -0.004 | [6] 0.014 | [7] -0.008 | [8] -0.013 | [9] -0.015 | [10] 0.004

IMMT (UniProt C9J406)
inactive: [1] -0.018 | [2] -0.036 | [3] -0.105 | [4] 0.098 | [5] -0.015 | [6] 0.018 | [7] -0.464 | [8] -0.037 | [9] 0.074 | [10] 0.02

GSTZ1 (UniProt G3V4T6)
inactive: [1] -0.013 | [2] -0.024 | [3] 0.018 | [4] -0.101 | [5] -0.02 | [6] -0.029 | [7] -0.116 | [8] 0.087 | [9] -0.012 | [10] -0.018

GLYR1 (UniProt Q49A26)
Sequence of UniProt Q49A26 (Q49A26 whole entry, looked up): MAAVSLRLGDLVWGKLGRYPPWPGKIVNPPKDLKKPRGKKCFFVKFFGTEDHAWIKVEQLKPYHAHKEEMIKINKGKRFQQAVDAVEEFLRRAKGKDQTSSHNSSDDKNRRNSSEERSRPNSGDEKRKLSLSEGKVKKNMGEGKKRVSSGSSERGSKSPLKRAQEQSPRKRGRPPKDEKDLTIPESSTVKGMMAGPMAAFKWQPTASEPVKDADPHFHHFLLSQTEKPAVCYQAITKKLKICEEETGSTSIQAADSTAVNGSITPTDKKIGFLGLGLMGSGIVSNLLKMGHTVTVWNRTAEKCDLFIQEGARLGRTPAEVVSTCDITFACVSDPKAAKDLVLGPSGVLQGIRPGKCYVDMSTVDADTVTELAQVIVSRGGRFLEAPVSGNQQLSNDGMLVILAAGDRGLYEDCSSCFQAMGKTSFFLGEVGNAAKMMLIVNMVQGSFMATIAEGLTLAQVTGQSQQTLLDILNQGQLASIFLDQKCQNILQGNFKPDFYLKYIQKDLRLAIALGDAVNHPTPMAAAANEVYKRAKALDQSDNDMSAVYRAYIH
inactive: [1] -0.059 | [2] 0.019 | [3] 0.162 | [4] 0.045 | [5] -0.005 | [6] 0.011 | [7] -0.088 | [8] 0.038 | [9] 0.05 | [10] 0.064

GNL3 (UniProt Q9BVP2)
Sequence of UniProt Q9BVP2 (Q9BVP2 whole entry, looked up): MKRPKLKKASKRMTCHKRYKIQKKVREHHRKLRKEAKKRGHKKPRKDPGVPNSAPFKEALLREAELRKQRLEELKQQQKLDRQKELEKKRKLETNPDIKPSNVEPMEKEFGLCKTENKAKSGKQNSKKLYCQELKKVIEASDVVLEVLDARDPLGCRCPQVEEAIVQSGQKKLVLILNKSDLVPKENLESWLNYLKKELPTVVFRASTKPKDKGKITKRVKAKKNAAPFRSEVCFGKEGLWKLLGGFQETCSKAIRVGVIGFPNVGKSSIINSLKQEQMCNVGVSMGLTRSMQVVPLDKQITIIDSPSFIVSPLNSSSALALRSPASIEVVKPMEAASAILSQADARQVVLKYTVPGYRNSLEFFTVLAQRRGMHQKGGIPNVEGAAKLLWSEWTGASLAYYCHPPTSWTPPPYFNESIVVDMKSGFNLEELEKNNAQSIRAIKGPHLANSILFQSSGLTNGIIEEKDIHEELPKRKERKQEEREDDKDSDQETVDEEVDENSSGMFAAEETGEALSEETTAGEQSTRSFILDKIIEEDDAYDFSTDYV
inactive: [1] 0.051 | [2] 0.041 | [3] 0.032 | [4] -0.078 | [5] 0.004 | [6] -0.07 | [7] 0.129 | [8] -0.066 | [9] 0.004 | [10] 0.013

KDM5C (UniProt P41229)
Sequence of UniProt P41229 (P41229 whole entry, looked up): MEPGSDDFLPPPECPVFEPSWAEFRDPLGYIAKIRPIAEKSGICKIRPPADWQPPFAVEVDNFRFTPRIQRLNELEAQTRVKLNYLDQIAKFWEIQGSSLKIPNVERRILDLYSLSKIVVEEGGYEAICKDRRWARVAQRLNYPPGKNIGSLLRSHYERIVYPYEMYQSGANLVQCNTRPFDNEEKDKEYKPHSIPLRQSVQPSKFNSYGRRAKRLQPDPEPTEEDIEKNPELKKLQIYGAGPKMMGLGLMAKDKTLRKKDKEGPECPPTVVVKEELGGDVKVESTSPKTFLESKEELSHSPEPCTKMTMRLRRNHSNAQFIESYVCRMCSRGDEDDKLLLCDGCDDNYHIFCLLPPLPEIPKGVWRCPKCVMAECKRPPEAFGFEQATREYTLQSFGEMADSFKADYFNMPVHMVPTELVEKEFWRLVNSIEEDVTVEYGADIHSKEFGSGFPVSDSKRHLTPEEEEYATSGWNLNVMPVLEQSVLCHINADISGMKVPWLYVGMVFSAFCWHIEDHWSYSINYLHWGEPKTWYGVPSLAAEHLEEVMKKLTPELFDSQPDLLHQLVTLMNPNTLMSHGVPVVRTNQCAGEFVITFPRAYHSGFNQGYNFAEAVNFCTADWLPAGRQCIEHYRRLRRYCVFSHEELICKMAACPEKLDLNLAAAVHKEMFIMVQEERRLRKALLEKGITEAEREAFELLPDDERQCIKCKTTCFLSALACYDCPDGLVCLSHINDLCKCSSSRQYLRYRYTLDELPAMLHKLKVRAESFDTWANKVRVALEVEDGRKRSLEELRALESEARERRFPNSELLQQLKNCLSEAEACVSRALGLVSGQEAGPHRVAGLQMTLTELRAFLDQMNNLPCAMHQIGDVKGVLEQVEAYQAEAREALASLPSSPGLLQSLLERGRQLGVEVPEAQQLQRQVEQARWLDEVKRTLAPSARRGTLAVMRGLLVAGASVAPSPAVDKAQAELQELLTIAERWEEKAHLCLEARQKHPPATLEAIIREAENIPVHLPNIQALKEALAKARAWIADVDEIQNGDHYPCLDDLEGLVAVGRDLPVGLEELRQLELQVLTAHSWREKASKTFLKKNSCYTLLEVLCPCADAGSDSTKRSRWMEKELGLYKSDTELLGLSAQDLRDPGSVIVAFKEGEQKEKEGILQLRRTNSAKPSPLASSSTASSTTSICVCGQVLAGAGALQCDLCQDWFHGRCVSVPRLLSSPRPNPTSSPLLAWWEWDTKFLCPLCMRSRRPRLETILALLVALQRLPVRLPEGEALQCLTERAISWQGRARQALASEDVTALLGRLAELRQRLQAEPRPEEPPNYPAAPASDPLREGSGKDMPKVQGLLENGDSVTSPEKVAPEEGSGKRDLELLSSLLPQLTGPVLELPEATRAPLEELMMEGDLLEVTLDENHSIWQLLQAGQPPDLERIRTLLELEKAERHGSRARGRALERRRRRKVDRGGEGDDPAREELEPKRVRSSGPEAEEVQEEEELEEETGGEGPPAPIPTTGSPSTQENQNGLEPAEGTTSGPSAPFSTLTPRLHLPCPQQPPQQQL
inactive: [1] 0.001 | [2] 0.036 | [3] 0.096 | [4] -0.031 | [5] 0.004 | [6] -0.001 | [7] -0.028 | [8] -0.059 | [9] 0.008 | [10] 0.019

KHDRBS1 (UniProt Q07666)
inactive: [1] -0.025 | [2] 0.004 | [3] 0.034 | [4] -0.024 | [5] -0.024 | [6] -0.002 | [7] 0.083 | [8] -0.048 | [9] -0.004 | [10] -0.008
